Results as given in the supplement of paper PMC6555819.

Columns and labels:
Assay in all cases: PBM binding z-score (relative to random genomic background probes); higher = stronger binding; sequences stand for … in GC…GCGATTGACAGCGTAGAATGAAGG
[1] = tested on: FXR:RXRa (NR concentration 270 nM, RXRa partner concentration 90 nM)
Method in brief: (§1)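 Binding buffer was PBS pH 7.4 with 2% milk, 0.02% Triton X-100, 1 mM DTT, 0.2 mg/mL BSA and 0.4 mg/ml salmon testes DNA. In it, ligand-free nuclear receptor dimers were incubated 1 h on custom Agilent 4×180K protein-binding microarrays carrying double-stranded probes. Antibodies against each partner (one per run) detected binding, and z-scores were calculated against random background probes after regression normalization of scanned fluorescence.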

[2] = tested on: LXRa:RXRa (NR concentration 270 nM, RXRa partner concentration 90 nM)
Method in brief: as §1

[3] = tested on: LXRa homodimer (NR concentration 270 nM)
Method in brief: as §1

[4] = tested on: LXRb:RXRa (NR concentration 270 nM, RXRa partner concentration 90 nM)
Method in brief: as §1

[5] = tested on: LXRb homodimer (NR concentration 270 nM)
Method in brief: as §1

[6] = tested on: PPARa:RXRa (NR concentration 270 nM, RXRa partner concentration 90 nM)
Method in brief: as §1

[7] = tested on: PPARg:RXRa (NR concentration 180 nM, RXRa partner concentration 90 nM)
Method in brief: as §1

[8] = tested on: PPARg:RXRa 270nM:90nM, anti-RXR (NR concentration 270 nM, RXRa partner concentration 90 nM)
Method in brief: as §1

[9] = tested on: PPARg:RXRa 30nM:10nM, anti-RXR (NR concentration 30 nM, RXRa partner concentration 10 nM)
Method in brief: as §1

[10] = tested on: PPARg:RXRa 90nM:30nM, anti-RXR (NR concentration 90 nM, RXRa partner concentration 30 nM)
Method in brief: as §1

[11] = tested on: PPARg:RXRa DBDmut IVT, anti-RXR (DBD mutation: RXRa K156A/R161A, NR concentration 270 nM, RXRa partner concentration 90 nM)
Method in brief: as §1

[12] = tested on: PPARg:RXRa IVT, anti-PPARg (NR concentration 270 nM, RXRa partner concentration 90 nM)
Method in brief: as §1

[13] = tested on: PPARg DBDmut:RXRa IVT, anti-PPARg (DBD mutation: PPARg1 K132A/R137A, NR concentration 270 nM, RXRa partner concentration 90 nM)
Method in brief: as §1

[14] = tested on: PPARg DBDmut IVT, anti-PPARg (DBD mutation: PPARg1 K132A/R137A, NR concentration 270 nM)
Method in brief: as §1

[15] = tested on: PPARg homodimer (NR concentration 180 nM)
Method in brief: as §1

[16] = tested on: PXR:RXRa (NR concentration 270 nM, RXRa partner concentration 90 nM)
Method in brief: as §1

[17] = tested on: PXR homodimer (NR concentration 270 nM)
Method in brief: as §1

[18] = tested on: RARa:RXR (NR concentration 270 nM, RXRa partner concentration 90 nM)
Method in brief: as §1

[19] = tested on: RARa homodimer (NR concentration 270 nM)
Method in brief: as §1

[20] = tested on: RARb:RXRa (NR concentration 270 nM, RXRa partner concentration 90 nM)
Method in brief: as §1

Sequence	PBM binding z-score [1]	PBM binding z-score [2]	PBM binding z-score [3]	PBM binding z-score [4]	PBM binding z-score [5]	PBM binding z-score [6]	PBM binding z-score [7]	PBM binding z-score [8]	PBM binding z-score [9]	PBM binding z-score [10]	PBM binding z-score [11]	PBM binding z-score [12]	PBM binding z-score [13]	PBM binding z-score [14]	PBM binding z-score [15]	PBM binding z-score [16]	PBM binding z-score [17]	PBM binding z-score [18]	PBM binding z-score [19]	PBM binding z-score [20]
CCGACTGGGGCATAAGGTGACCATAAGCCAGCCC	-0.111	-0.426	-0.561	-0.432	-1.62	1.3	2.04	2.92	0.757	2.38	2.39	3.15	-0.511	-1.28	0.186	-0.504	-0.373	0.332	-0.248	1.23
CCTGCTAGGTCATAGTCAGCTAATCTACAGTATG	3.02	2.11	0.646	1.7	0.153	3.12	1.77	2.14	0.394	1.32	3.96	3.31	0.51	0.574	1.15	1.16	-0.0222	1.73	0.243	3.54
ATATGTAGGTTATGGGGTCATTCAGTTTGCGCAT	5.54	5.12	3.61	5.55	2.36	5.91	8.65	7.03	5.67	7.31	7.59	7.35	1.83	2.58	3.35	6.12	11.7	6.45	2.37	3.54
TGTCCAAGTTCAAAGGTAACGTAAGTATCCACAC	4.56	4.49	1.09	3.06	0.689	4.29	4	4.65	2.1	4.16	-0.319	1.81	1.26	1.32	1.85	4.87	3.45	5.04	0.541	3.42
TCGGGTAGGTTAGGGGCATTCAGAATGGCGTCGA	1.49	1.32	0.575	2.21	1.8	1.85	0.499	1.7	1.98	1.74	1.55	1.36	0.266	0.468	1.38	1.67	1.27	1.32	0.423	1.74
ATCGGAAGGTCGAAGGTGAGTATACCCACCCGAA	2.14	1.54	-0.0479	1.23	-0.0206	3.18	3.05	3.84	1.55	3.07	-0.338	1.53	0.343	-0.28	1.26	1.65	0.401	2.34	-0.118	2.55
TCTTGTAGATCAATGGAGGTTAAGAAAGTGCGCT	0.901	2.8	0.173	1.3	-0.0128	1.52	-0.31	1.5	2.83	2.18	2.04	1.57	0.0784	1.12	-0.199	2.58	0.0457	1.16	0.49	0.504
CCTTACGGGTCACGAGGTTAAAGCACGACGAGCG	7.54	4.81	0.696	4.3	0.192	6.28	7.86	7.25	3.78	6.28	3.53	5.39	0.774	0.583	4.94	4.93	0.408	6.28	1.03	4.76
TCTAGCAGGCCGGAGGGTCACTCAAGAGGTACGG	0.786	0.705	-0.517	0.729	-1.11	1.69	0.508	1.34	1.19	1.2	0.524	-0.0805	-0.889	-1.31	0.278	0.98	-0.311	1.65	-0.429	1.74
ATCGAAAGGTCGACGAGGTCAGTATACACCGTTT	5.54	5.03	1.52	4.61	0.78	5.04	3.64	4.13	1.28	2.65	1.29	2.59	1.42	0.928	2.73	5.77	9.23	5.2	1.54	4.56
ATCTGTAGGTAACAAGTTCAGTGAAAGAGAGGAC	0.84	0.812	0.628	0.805	0.615	1.59	1.51	2.08	0.821	1.57	2.85	2.64	1.31	0.975	1.16	1.58	0.906	1.16	0.818	1.63
AGTCAAAGTGCACTAGGTAACGTAAGATTCAGCT	-0.308	-0.0298	-0.372	-0.0247	-0.424	1.85	3.36	3.28	1.04	1.89	1.83	3.56	0.58	-0.0287	0.167	0.215	0.189	0.315	-0.372	1.53
ATCGAAAGGTCGAAGGTAAGTATACCCACCCGAA	3.95	3.26	0.165	2.83	0.858	4.25	3.8	3.88	1.59	2.86	-0.0708	1.49	0.751	0.919	0.93	2.6	0.149	3.27	0.263	3.59
CAAACTAGGTCAACGGTCAAAGTCGAGCCAACCA	5.58	4.31	2.25	3.09	0.978	6.16	11	9.5	8.86	11	8.71	9.01	1.94	3.3	2.91	2.17	0.267	3.71	0.962	4.51
